Test [1] can be described thus: inhibitors of TNFa-induced NFkB p65 translocation, primary screen, imaging, HUVEC, MLSMR starter and 10KST1 sets (AID 438;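 active means inhibition above 20% together with a positive visual image hit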;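 further: compound added about 3h40 before a 20 min TNFalpha stimulation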;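 on inhibition: signal is the nuclear over cytoplasmic p65 intensity ratio per well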). Particulars: HUVEC TNFa-induced p65 nuclear translocation; cell count: measured here: nuclei count (cytotoxicity indicator), at 2.08 µM; inhibition: at 2 µM, stronger effect = higher value, 0% TNFa-plus-vehicle, 100% no-TNFa wells.
Test [2] can be described thus: inhibitors of mutant huntingtin aggregation, primary screen, imaging, exon1htt(103Q)mCFP cells, high-content imaging (AID 483;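 active means visual image review flags a hit and inhibition of aggregation exceeds 20%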;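 further: compound exposure lasted 3 days before fixation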;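 on nuclei count: percent of the per-plate median nuclei count of sample wells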). Particulars: exon1htt(103Q)mCFP cell line, aggregate imaging, at 2 µM; inhibition of aggregation: stronger effect = higher value; nuclei count: measured here: cell count, toxicity.
Test [3] can be described thus: inhibitors of E-selectin induction by TNFa, primary screen, imaging, HUVEC, immunofluorescence, MLSMR starter and 10KST1 sets (AID 487;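 active means visually confirmed hit in the image check and inhibition above 20%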;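 on inhibition: signal is fraction of cell area covered by stained E-selectin grains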;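 on nuclei count: 100% = median nuclei count of all wells on the same plate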). Particulars: HUVEC TNFalpha-induced E-selectin immunofluorescence imaging, at 2 µM; inhibition: stronger effect = higher value; nuclei count: measured here: cell number, toxicity.
Test [4] has as its target Voltage-gated potassium channel subunit beta-2 (Rattus norvegicus) (UniProt P62483). As to the kind of experiment: KvBeta enzyme negative modulators, primary screen, biochemical, NADPH fluorescence (AID 622;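 active means fluorescence slope higher than the sample average by over 3 SD, cut at about -0.22 in these data, passing the limit was not always enough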;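 further: slope of raw intensity against log time taken from 70 to 1610 s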). The note with it: recombinant KvBeta, 4-cyanobenzaldehyde reduction, at 10 µM, stronger effect = higher value.
The target is the same in test [5]. As to the kind of experiment: KvBeta positive modulators, primary screen, biochemical, NADPH fluorescence (AID 623).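 Further: fluorescence intensity change per second fitted from 20 to 320 s.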 The note with it: Recombinant KvBeta, NADPH fluorescence decrease slope, 10 min; at 10 µM; stronger effect = lower value.
In test [6] the target is Alpha-2C adrenergic receptor (Homo sapiens) (UniProt P18825). Put plainly: modulators of alpha2C/GIRK thallium flux, primary screen, cell-based, HEK293 alpha2C/GIRK1/2 (AID 624;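 active means fluorescence slope after compound addition differing from the mean of all screened samples at 99.7% confidence, in either direction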;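 further: slope of fluorescence ratio to pre-addition baseline per second over 15 to 24 s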). Particulars: thallium flux BTC fluorescence, at 10 µM, actives lie on both sides.
Chain of Alpha-2C adrenergic receptor (Homo sapiens) (P18825 whole entry, looked up): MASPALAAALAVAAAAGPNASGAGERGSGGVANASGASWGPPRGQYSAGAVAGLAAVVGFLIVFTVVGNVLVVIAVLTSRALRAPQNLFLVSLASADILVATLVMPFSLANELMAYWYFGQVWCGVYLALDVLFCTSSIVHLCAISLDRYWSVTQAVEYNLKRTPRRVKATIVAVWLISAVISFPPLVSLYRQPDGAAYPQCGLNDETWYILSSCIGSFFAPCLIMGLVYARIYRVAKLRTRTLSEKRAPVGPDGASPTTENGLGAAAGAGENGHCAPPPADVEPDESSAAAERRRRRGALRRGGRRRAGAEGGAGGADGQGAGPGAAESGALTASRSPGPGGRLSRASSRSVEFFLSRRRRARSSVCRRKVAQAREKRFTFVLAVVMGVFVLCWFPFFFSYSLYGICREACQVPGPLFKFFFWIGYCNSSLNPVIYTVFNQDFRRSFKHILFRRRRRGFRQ
A short description of test [7]: inhibitors of Sendai virus-induced IRF3 signaling, primary screen, TLR/RLR signaling modifier project, cell-based, Sendai virus stimulus, luciferase, 10K MLSCN set (AID 602276;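 active means inhibition at or above 50% at 10 µM; inactive means inhibition below 50%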;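 further: firefly luciferase from ISG56 promoter only with Renilla not read in this screen; 0% = Sendai virus plus DMSO and 100% = medium plus DMSO without virus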). The note with it: HEK293 RL24 IRF3 luciferase reporter, at 10 µM, stronger effect = higher value. Background: A reporter such as luciferase makes a cellular process visible.
A short description of test [8]: inhibitors of poly I:C-induced TLR3 signaling, primary screen, cell-based, poly I:C stimulus, luciferase, 10K MLSCN set (AID 602277;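 active means inhibition of the reporter signal at or above 50%; inactive means inhibition below 50%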). The note with it: HEK293-TLR3 RL24 IRF3 luciferase reporter, at 10 µM, stronger effect = higher value.

We go through 14 molecules from PubChem BioAssay.

The source made the active and inactive calls.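 How the source made its calls, unless noted: active means NADPH fluorescence slope more negative than the mean of all samples by about 3 SD, 99.7% confidence; inactive means the rest.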

Chain of Voltage-gated potassium channel subunit beta-2 (Rattus norvegicus) (P62483 whole entry, looked up): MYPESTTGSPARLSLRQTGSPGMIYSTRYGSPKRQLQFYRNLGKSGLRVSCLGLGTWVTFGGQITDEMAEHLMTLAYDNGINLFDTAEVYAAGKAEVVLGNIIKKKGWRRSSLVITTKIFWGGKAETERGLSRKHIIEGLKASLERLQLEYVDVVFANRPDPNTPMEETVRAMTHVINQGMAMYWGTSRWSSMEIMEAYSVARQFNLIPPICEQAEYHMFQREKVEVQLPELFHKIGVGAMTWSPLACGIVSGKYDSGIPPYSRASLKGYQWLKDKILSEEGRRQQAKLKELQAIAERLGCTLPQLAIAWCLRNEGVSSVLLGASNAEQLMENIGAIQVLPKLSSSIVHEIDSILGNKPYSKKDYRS

By inhibition is commonly meant the drop in the measured response relative to a control, in per cent. As for `CCOC(=O)CSc1nnc([C@H](C)NC(=O)OC(C)(C)C)o1`, the cell count in test [1] came out at 552. Moreover, the inhibition in test [1] was 12% (inactive); in test [3] it was -35% (inactive); in test [7], 3.34% (inactive); in test [8], 14.1% (inactive). In addition, the inhibition of aggregation in test [2] is -32.6% (inactive). Also, the nuclei count in test [2] turned out to be 83.6%; in test [3], 118%. For the same molecule, the fluorescence slope in test [4] is -0.471 (inactive). Further, the NADPH fluorescence slope in test [5] was -3.4e-05 (inactive). Moreover, in test [6], the slope was 0.00421 (inactive).

Consider `O=C(CCN1C(=O)c2ccccc2C1=O)NCCN1CCOCC1`, for which the cell count in test [1] came out at 377. Moreover, the inhibition in test [1] is -10.6% (inactive); in test [3] it was -6% (inactive); in test [7], -7.29% (inactive); in test [8], 20.7% (inactive). Besides, the inhibition of aggregation in test [2] is 10.7% (inactive). Further, the values for the nuclei count in test [2] and in test [3] were 96.7% and 97%, respectively. Also, the fluorescence slope in test [4] was -0.452 (inactive). Moreover, the NADPH fluorescence slope in test [5] is 2.7e-05 (inactive). In addition, the slope in test [6] was 0.00342 (inactive).

For `COc1ccccc1OCCCCNCCO`, the cell count in test [1] turned out to be 493. For the same molecule, the inhibition is 9.1% (inactive) in test [1], -80.3% (inactive) in test [3], 1.66% (inactive) in test [7] and 25.1% (inactive) in test [8]. In test [2], the inhibition of aggregation was -4.6% (inactive). Also, the nuclei count turned out to be 103% in test [2] and 130% in test [3]. For the same molecule, the fluorescence slope in test [4] was -0.434 (inactive). Further, the NADPH fluorescence slope in test [5] is -3.7e-05 (inactive). Also, the slope in test [6] was 0.00597 (inactive).

In the case of `CC1(C)CC(=O)C(CC2=C(O)CC(C)(C)CC2=O)=C(O)C1`, the cell count in test [1] was 628. The inhibition in test [1] is -6.7% (inactive); in test [3], -24.2% (inactive); in test [7] it was 7.41% (inactive); in test [8], 23.2% (inactive). Moreover, the inhibition of aggregation in test [2] is 15.8% (inactive). The nuclei count is 90.9% in test [2] and 112% in test [3]. In test [4], the fluorescence slope is -0.386 (inactive). For the same molecule, in test [5], the NADPH fluorescence slope is -1.3e-05 (inactive). Also, in test [6], the slope was 0.00397 (inactive).

`Cc1ccc(S(=O)(=O)Cn2nnnc2C(C(C)C)N2CCN(C(=O)c3ccco3)CC2)cc1` (centres undefined): the cell count in test [1] is 400. Besides, the inhibition in test [1] was -0.4% (inactive); in test [3], 6.9% (inactive); in test [7], 11.4% (inactive); in test [8], 15.4% (inactive). Besides, in test [2], the inhibition of aggregation was 2.5% (inactive). In addition, the nuclei count was 100% in test [2] and 101% in test [3]. Besides, the fluorescence slope in test [4] was -0.405 (inactive). In addition, the NADPH fluorescence slope in test [5] is -4.2e-05 (inactive). In test [6], the slope is 0.00633 (inactive).

In the case of `Cc1ccc(Nc2nc(CSc3nnc(-c4cccs4)o3)cs2)cc1`, the cell count in test [1] was found to be 444. The inhibition was -0.2% (inactive) in test [1], 16.3% (inactive) in test [3], -22% (inactive) in test [7] and -60.6% (inactive) in test [8]. The inhibition of aggregation in test [2] was 31.6% (inactive). The results for the nuclei count in test [2] and in test [3] were 110% and 113%, respectively. Besides, the fluorescence slope in test [4] is -0.408 (inactive). For the same molecule, the NADPH fluorescence slope in test [5] is -1.4e-05 (inactive). Besides, the slope in test [6] was 0.00487 (inactive).

Consider `O=C(Oc1cccc2cccnc12)c1cccc(-n2cnnn2)c1`, for which, in test [1], the cell count was determined as 461. The inhibition in test [1] was 2.7% (inactive); in test [3], -16.1% (inactive); in test [7], 15% (inactive); in test [8] it was 24.5% (inactive). For the same molecule, the inhibition of aggregation in test [2] is -8.5% (inactive). Moreover, the nuclei count in test [2] amounted to 105%; in test [3], 93.4%. Further, in test [4], the fluorescence slope is -0.494 (inactive). The NADPH fluorescence slope in test [5] is -3.7e-05 (inactive). In addition, in test [6], the slope was 0.00392 (inactive).

Regarding `COc1ccc(CNCC(=O)Nc2cc(C)nn2-c2nc(C)cc(C)n2)cc1OC`, the cell count in test [1] amounted to 431. Further, the inhibition in test [1] was 6.7% (inactive); in test [3], -481% (inactive); in test [7], 21.1% (inactive); in test [8] it was 32.1% (inactive). Besides, the inhibition of aggregation in test [2] is -0.4% (inactive). The nuclei count stood at 104% in test [2] and 152% in test [3]. Besides, the fluorescence slope in test [4] is -0.497 (inactive). The NADPH fluorescence slope in test [5] was -2.4e-05 (inactive). The slope in test [6] is 0.00701 (inactive).

As for `O=[n+]1c2c(n([O-])c3c1CCCC3)CCCC2`, the cell count in test [1] was found to be 658. Further, the inhibition was 5.8% (inactive) in test [1], 54.7% (inactive) in test [3], 11.8% (inactive) in test [7] and 24% (inactive) in test [8]. Further, the inhibition of aggregation in test [2] is -17.7% (inactive). Further, the nuclei count in test [2] was 109%; in test [3], 75.8%. Moreover, the fluorescence slope in test [4] was -0.399 (inactive). The NADPH fluorescence slope in test [5] was -6.5e-05 (inactive). Further, the slope in test [6] was 0.00619 (inactive).

Turning to `COc1ccccc1-n1c(-c2cccnc2)n[nH]c1=S`, the cell count in test [1] was determined as 204. Moreover, the inhibition in test [1] is -4.8% (inactive); in test [3], -123% (inactive); in test [7], -0.823% (inactive); in test [8] it was -12.6% (inactive). Also, in test [2], the inhibition of aggregation was 17.2% (inactive). The nuclei count in test [2] turned out to be 77%; in test [3], 107%. Besides, in test [4], the fluorescence slope is -0.598 (inactive). In addition, in test [5], the NADPH fluorescence slope is -4.1e-06 (inactive). Also, the slope in test [6] was 0.0043 (inactive).

Take `CCOc1ccc(NC(=O)CSc2nnc(COc3c(C)cccc3C)o2)cc1`: the cell count in test [1] is 577. Besides, the inhibition was 7.3% (inactive) in test [1], -13.1% (inactive) in test [3], 6.58% (inactive) in test [7] and 30.3% (inactive) in test [8]. Also, the inhibition of aggregation in test [2] was -15% (inactive). Besides, the nuclei count in test [2] is 116%; in test [3] it was 115%. Besides, the fluorescence slope in test [4] is -0.567 (inactive). In addition, the NADPH fluorescence slope in test [5] was -1.4e-05 (inactive). Also, the slope in test [6] was 0.00747 (inactive).

For the molecule `CC(C)c1cc(C(=O)NCc2ccco2)no1`, in test [1], the cell count amounted to 788. Moreover, the inhibition is 3.7% (inactive) in test [1], -45.3% (inactive) in test [3], -22.8% (inactive) in test [7] and -50.6% (inactive) in test [8]. In test [2], the inhibition of aggregation is -21.5% (inactive). The nuclei count is 104% in test [2] and 106% in test [3]. Also, the fluorescence slope in test [4] is -0.586 (inactive). The NADPH fluorescence slope in test [5] was -2.6e-05 (inactive). For the same molecule, the slope in test [6] was 0.00624 (inactive).

For `CCOC(=O)Cn1c(=N)n(CCOc2cccc(C)c2)c2ccccc21`, the cell count in test [1] was found to be 426. Moreover, the inhibition in test [1] is -18.5% (inactive); in test [3], -112% (inactive); in test [7] it was 11.4% (inactive); in test [8], 19.4% (inactive). In test [2], the inhibition of aggregation is 19.9% (inactive). Moreover, the nuclei count in test [2] came to 108%; in test [3], 224%. Further, the fluorescence slope in test [4] was -0.322 (inactive). Besides, the NADPH fluorescence slope in test [5] is 2e-05 (inactive). For the same molecule, the slope in test [6] is 0.00636 (inactive).

On to `O=S(=O)(c1ccc(N2CCN(c3ccc(F)cc3)CC2)cc1)N1CCCC1`, for which the cell count in test [1] turned out to be 230. Also, the inhibition is 14% (inactive) in test [1], -32.4% (inactive) in test [3], 10.2% (inactive) in test [7] and 19.7% (inactive) in test [8]. Also, in test [2], the inhibition of aggregation was -8.7% (inactive). Besides, the figures for the nuclei count in test [2] and in test [3] were 95.7% and 106%, respectively. Further, in test [4], the fluorescence slope is -0.476 (inactive). In addition, the NADPH fluorescence slope in test [5] was -2.4e-05 (inactive). In test [6], the slope was 0.00651 (inactive).
